In the library only some 10% were active in any assay of this set; here they are far more common.
BAZ2B block – inhibitors of human BAZ2B bromodomain; 360,000 compounds, 4.4% hits; AlphaScreen BAZ2B-H3K14Ac peptide displacement; Potency, µM (doses to about 114 µM), most hits filed as inhibitors; further: nearly all actives have a fitted effect of over 60% in size
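Complex of BAZ2B and biotin-H3K14Ac (50 nM apiece) forms over 30 min at RT, then faces library compounds up to 110 uM for another 30 min; AlphaScreen beads added, 20 min dark incubation, luminescence read.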
GLS inhibitor – glutaminase GLS (human) inhibition; AID 624170; GLS enzymatic activity, qHTS titration; 410,000 compounds, 0.21% hits; Potency, µM (series often up to 45.5 µM), most hits filed as inhibitors
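Read-out is an Amplex red fluorescence increase coupled through glutamate oxidase and HRP, measured before and after 30 min room-temperature incubation. hKGA is in 45 mM KH2PO4 (pH 8.2) with 0.02% Tween-20; glutamine added as 1mM solution.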
HP1b binding inh – blocks HP1-beta chromodomain binding to methylated histone tails | Potency, µM (doses to about 114 µM), actives largely listed as inhibitors | AlphaScreen HP1-beta / biotin-H3K9me3 peptide binding | AID 540317 | P83916 | 390,000 compounds, 0.56% hits; further: nearly all actives have a fitted effect of over 70% in size
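HP1-beta protein (50 nM final) preincubated 30 min at room temperature with biotinylated H3(1-18)K9me3 peptide (50 nM) in PBS pH 7.4, 0.01% Tween-20, then compound added for 30 min. AlphaScreen streptavidin donor/nickel chelate acceptor beads (10 ug/mL final), 30 min dark, luminescence read.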
G9a block – G9a (human) methyltransferase inhibition | G9a H3K9 monomethylation, AlphaScreen, 2 h | Potency, µM (series often up to 102 µM), actives largely listed as inhibitors | 350,000 compounds, 8.8% hits | AID 504332; further: nearly all actives have a fitted effect of over 75% in size
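Quantitative HTS format: methyltransferase activity on a biotin-tagged H3K9 peptide is measured by AlphaScreen, using a rabbit anti-monomethyl-H3K9 antibody with streptavidin donor and anti-IgG acceptor beads. Final levels are 20 nM enzyme, 500 nM peptide, 20 uM SAM; 2 h RT.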
JMJD2A Tudor – blocks the human JMJD2A Tudor domain | Potency, µM (series often up to 114 µM), most hits filed as inhibitors | O75164 | 390,000 compounds, 4.4% hits | AlphaScreen JMJD2A-Tudor / H3K4me3 peptide binding; further: nearly all actives have a fitted effect of over 50% in size
Target sequence (O75164 whole entry, looked up, the tested form may be a part): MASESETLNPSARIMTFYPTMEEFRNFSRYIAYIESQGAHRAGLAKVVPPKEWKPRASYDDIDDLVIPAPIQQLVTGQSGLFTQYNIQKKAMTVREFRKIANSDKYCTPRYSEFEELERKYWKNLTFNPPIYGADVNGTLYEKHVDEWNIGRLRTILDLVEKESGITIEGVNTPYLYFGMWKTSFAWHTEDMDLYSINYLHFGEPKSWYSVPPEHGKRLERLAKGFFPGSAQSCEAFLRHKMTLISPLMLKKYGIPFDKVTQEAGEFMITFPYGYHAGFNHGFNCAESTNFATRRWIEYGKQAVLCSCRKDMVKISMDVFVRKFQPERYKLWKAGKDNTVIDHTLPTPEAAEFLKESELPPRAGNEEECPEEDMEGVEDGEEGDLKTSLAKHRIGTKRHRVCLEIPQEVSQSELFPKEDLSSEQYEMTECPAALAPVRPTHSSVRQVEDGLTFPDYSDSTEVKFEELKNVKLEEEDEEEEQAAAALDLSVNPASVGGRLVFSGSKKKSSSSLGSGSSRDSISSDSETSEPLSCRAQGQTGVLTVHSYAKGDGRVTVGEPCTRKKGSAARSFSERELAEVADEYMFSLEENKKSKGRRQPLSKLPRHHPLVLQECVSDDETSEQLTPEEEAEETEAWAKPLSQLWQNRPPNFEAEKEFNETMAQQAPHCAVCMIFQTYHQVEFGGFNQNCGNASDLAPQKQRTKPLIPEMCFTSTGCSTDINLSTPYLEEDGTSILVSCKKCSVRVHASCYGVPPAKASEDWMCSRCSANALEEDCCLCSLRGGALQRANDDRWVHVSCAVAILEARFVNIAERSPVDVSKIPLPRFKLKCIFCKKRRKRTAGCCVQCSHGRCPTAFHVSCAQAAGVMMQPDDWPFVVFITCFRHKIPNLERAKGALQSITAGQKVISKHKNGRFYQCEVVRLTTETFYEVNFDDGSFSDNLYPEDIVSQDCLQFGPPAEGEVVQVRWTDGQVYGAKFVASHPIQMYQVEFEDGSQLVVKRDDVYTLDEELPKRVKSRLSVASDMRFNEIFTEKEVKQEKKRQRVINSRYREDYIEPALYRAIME
Numbers stand for hits; - = inactive; ? = inconclusive; . = no result shown; [ ] = dose if it differs, or a comment. The call rests on the fitted dose curve; in most records, active means well fitted curve in the direction sought with a large enough effect; inconclusive means small, poorly fitted or top-dose-only effect, or another doubt; inactive means no such curve, though single readings can be large; an effect the other way counts as inactive or inconclusive.

SMILES	BAZ2B block	GLS inhibitor	HP1b binding inh	G9a block	JMJD2A Tudor
CCOC(=O)c1cnc(-c2ccccc2)nc1Oc1ccc(Cl)cc1	-	-	-	-	-
CCCC(C)c1nnc(NC(=O)c2cc(C(=O)OC)cc([N+](=O)[O-])c2)s1 (stereo not given)	-	-	-	8.9µM	?
OCC1CCCN(C(=S)Nc2ccc(Nc3ccccc3)cc2)C1 (stereo not given)	?	?	?	18µM	?
CNC(=S)N/N=C/c1ccccc1OCC(=O)O	?	-	-	.	?
O=C(Cn1ncc2c(=O)oc3ccccc3c21)N1CCCc2ccccc21	-	-	-	-	-
O=C(NCc1n[nH]c(=S)n1-c1cccc(Cl)c1)c1cccs1	-	-	?	20µM	20µM
COc1ccc(-c2nnc(SCC(=O)Nc3cccc(Cl)c3C)nc2-c2ccc(OC)cc2)cc1	-	-	-	-	?
O=C(O)C(Cc1ccccc1)N1C(=O)/C(=C/c2cccnc2)SC1=S (stereo not given)	-	-	-	.	16µM
O=C(Cc1ccccc1)Nc1ccc2c(c1)OC1(CCCC1)O2	-	-	-	?	-
CCOc1ccc(CCNC(=O)C2CCN(S(=O)(=O)N3CCCCC3)CC2)cc1OCC	-	-	-	-	-
COCCSc1ccccc1C(=O)NCC1CCCO1 (stereo not given)	-	-	-	6.3µM	-
O=C(NC(=S)Nc1ccc(S(=O)(=O)Nc2nccs2)cc1)c1cccnc1	?	?	-	44.7µM	-
CCN1CCCC1CNC(=O)C(=O)Nc1ccc(OC)cc1 (stereo not given)	-	-	-	.	-
COC(=O)c1sc2nc3c(cc2c1N)COC(C)(C)C3	-	-	-	50.1µM	-
COc1ccc2nc(-n3c(O)c(C4=c5ccccc5=NC4=O)[nH]c3=S)sc2c1	13µM	-	?	?	?
COc1cc(/C=C/C(=O)O)cc(S(=O)(=O)Nc2ccc(S(=O)(=O)N3CCCCC3)cc2)c1OC	-	-	-	-[0.501 µM]	-
CCSc1nnc([C@H](Cc2c[nH]c3ccccc23)NC(=O)OC(C)(C)C)o1	-	-	-	-	-
CCOc1ccc(C(=O)N/N=C/c2cccc3cccnc23)cc1	20µM	-	-	-	79.4µM
C#CCOCCOCCOCCNc1nc(N2CCN(C(=O)[C@H](CCC(=O)O)n3cc(C(N)CO)nn3)CC2)nc(N2CCN(C(=O)[C@H](CCC(=O)O)n3cc(C(N)CO)nn3)CC2)n1 (stereo not given in full)	14µM	.	.	?	.
CCCNC(=O)c1cc(C2CCCN(C(=O)c3ccccc3)C2)on1 (stereo not given)	.	-	.	.	.
CCN(CC)c1ccc(/C=N\N2CCN(Cc3ccc(C)cc3)CC2)cc1	18µM	-	20µM	7.1µM	22µM
Cn1c(=O)n(CCOc2ccc([N+](=O)[O-])cc2)c2ccccc21	-	-	-	-[12.7 µM]	-
O=S(=O)(c1ccc(F)cc1)N1CN(Cc2ccco2)c2nc3ccccc3nc21	?	-	-	11µM	?
COc1cccc(C(=O)n2nc(-c3cccnc3)nc2NCc2ccc(F)cc2)c1	-	-	-	-	-
O=C(CCCOc1ccccc1)Nc1cccnc1	-	-	-	-	-[11.4 µM]
SMILES	BAZ2B block	GLS inhibitor	HP1b binding inh	G9a block	JMJD2A Tudor
Cc1ccnc(NC(=O)CN(C)S(=O)(=O)c2cccc3nsnc23)c1	-	-	-	-	-
CCN(CC)S(=O)(=O)c1ccc2oc(Nc3ccc4c(c3)OCCO4)nc2c1	-	-	-	?	-[11.4 µM]
C=CCn1c(C(CCC(C)C)CC(C)(C)O)n[nH]c1=S (stereo not given)	-	?	-	?	7.1µM
CCOC(=O)c1[nH]cnc1C(=O)Nc1ccncc1	50.1µM	-	-	?	28.2µM
CCN1C(=O)[C@H]2[C@@H](c3ccc(C)cc3)N[C@]3(CCCN(Cc4ccc(Cl)cc4)C3=O)[C@H]2C1=O	.	-	.	.	.
CC(=O)c1ccc(NC(=O)CSc2nnc(N)s2)cc1	?	-	-	-	-
O=C(OCc1ccc([N+](=O)[O-])cc1)c1ccc2ccccc2n1	-	-	-	?	-
O=C(Nc1nc2ccc(S(=O)(=O)N3CCCCC3)cc2s1)c1ccncc1	-	-	-	-[12.7 µM]	-
Ic1ccc(N2CCN(Cc3c[nH]c4ncccc34)CC2)cc1	50µM	-	-	24µM	89µM
CCC1CCc2[nH]nc(C(=O)O)c2C1 (stereo not given)	?	-	-	25µM	50µM
Cn1cccc1Cc1nnc(SCC(=O)Nc2ccc(F)cc2F)n1-c1ccc(F)cc1	?	-	-	-	-
COc1cc(CN2CCCC(N3CCN(c4ccccc4C)CC3)C2)cc(Cl)c1O (stereo not given)	-	-	-	?	-
CCc1cccc(NC(=S)N(CCCN2CCOCC2)C(C)c2cc3cccc(OC)c3o2)c1 (stereo not given)	-	-	-	-	?
COCCn1c(-c2ccc(OC)cc2)c(-c2ccc(OC)cc2)oc1=O	35µM	-	-	-[2.33 µM]	-
CCOc1ccccc1C1C2C(=O)N(c3ccccc3)C(=O)C2ON1c1ccccc1 (stereo not given)	.	-	-	?	-
COc1ccc(OC)c(CNc2ccc([N+](=O)[O-])cc2C)c1	?	-	?	?	28µM
O=C(c1ccc(-n2cncn2)c2ccoc12)N1CCOCC1	.	-	.	.	.
CN(C)CCN(C(=O)c1ccc(N2C(=O)CCC2=O)cc1)c1nc2cc3c(cc2s1)OCCO3	?	.	.	32µM	.
O=C(O)c1ccccc1N=Nc1ccc(O)cc1	.	-	-	.	?
Cc1ccccc1-n1c(-c2ccc(Br)o2)n[nH]c1=S	.	-	-	.	25.1µM
C=CCn1c(-c2ccoc2)n[nH]c1=S	?	-	?	-[0.501 µM]	5.01µM
Cc1cccc(NC(=O)CSc2nnc(-c3ccncc3)n2C)c1	-	-	-	-	-
CC1CC(C)(C)N2C(=O)C3(Nc4ccccc4S3)c3cccc1c32 (stereo not given)	50µM	-	-	45µM	50µM
Nc1cc(S(=O)(=O)Nc2cc(Cl)ccc2Cl)ccc1N1CCOCC1	-	?	?	11.2µM	?
O=[N+]([O-])c1cccnc1SCc1ccccc1	32µM	-	35µM	45µM	14µM
SMILES	BAZ2B block	GLS inhibitor	HP1b binding inh	G9a block	JMJD2A Tudor
COc1ccc(C2=CC3=C(Br)C(=O)C(C)(OC(=O)c4cccs4)C(=O)C3=CO2)cc1 (stereo not given)	.	-	?	.	28µM
OC(COc1ccc(F)cc1)CN1CCN(CC(O)COc2ccc(F)cc2)CC1 (stereo not given)	-	-	-	-	-
CCN=c1scc(C)n1/N=C/c1ccc(O)c(O)c1O	22µM	-	?	5µM	45µM
CCOc1ccccc1C1C(C#N)=C(N)SC(N)=C1C#N	-	-	-	?	79µM
Cc1cc(/C=C2/NC(=O)NC2=O)c(C)n1-c1sc2c(c1C#N)CCCC2	?	-	-	-[12.7 µM]	?
CCO/C=C1/C(=O)N(Cc2ccccc2)C(=O)c2ccccc21	-	-	-	14µM	-

Source: PubChem (National Center for Advancing Translational Sciences (NCATS))
